Screens as filed in PubChem BioAssay.
LmPK inh: qHTS Assay for Inhibitors of Leishmania Mexicana Pyruvate Kinase (LmPK) | Q27686 | purified LmPK, Kinase-Glo ATP luminescence, 1 h | Potency, µM (titrated, usually from 57.5 µM), for the others: at the top dose activity change, negative = inhibition, usual class: inhibitors | actives 0.37% (n = 290,000); note: potency is the fitted concentration of half-maximal effect; % is set by controls: 0 for no effect and ±100 for the full control effect
Target sequence (Q27686 whole entry, looked up): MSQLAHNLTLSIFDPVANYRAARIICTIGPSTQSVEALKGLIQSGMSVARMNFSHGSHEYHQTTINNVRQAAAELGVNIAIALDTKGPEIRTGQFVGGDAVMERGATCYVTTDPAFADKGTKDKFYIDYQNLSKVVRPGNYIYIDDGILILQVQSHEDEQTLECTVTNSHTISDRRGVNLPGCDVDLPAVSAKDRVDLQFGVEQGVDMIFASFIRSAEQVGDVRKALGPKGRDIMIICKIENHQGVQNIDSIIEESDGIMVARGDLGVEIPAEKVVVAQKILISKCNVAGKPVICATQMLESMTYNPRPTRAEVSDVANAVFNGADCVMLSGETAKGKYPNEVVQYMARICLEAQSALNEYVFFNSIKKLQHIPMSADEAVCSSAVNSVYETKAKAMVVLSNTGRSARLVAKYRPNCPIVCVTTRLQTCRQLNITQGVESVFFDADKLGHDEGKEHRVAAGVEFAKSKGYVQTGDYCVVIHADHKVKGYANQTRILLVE
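0.1 nM LmPK, 0.5 mM PEP, 0.1 mM ADP; 50 mM imidazole pH 7.2, 7 mM MgCl2, 50 mM KCl; 1 h RT. Kinase-Glo luminescence readout, normalized to no-enzyme (full inhibition) and uninhibited wells.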
Tb PYK inh: qHTS of Trypanosoma Brucei Inhibitors; pyruvate kinase (Trypanosoma brucei), Q57TT1; TbPYK enzyme, Kinase-Glo Plus ATP luminescence, 45 min; Potency, µM (highest dose often 76.8 µM), without a hit: at the highest dose activity, negative = inhibition, hits mostly inhibitors; actives 0.12% (n = 410,000); note: potency is the fitted concentration of half-maximal effect; % is set by controls: 0 for no effect and ±100 for the full control effect; nearly all actives have a fitted effect of over 50% in size
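Quantitative HTS: titrated library compounds versus trypanosomal pyruvate kinase in TEA buffer (pH 7.2) containing KCl, MgCl2, BSA and Tween-20. Reactions were initiated with ADP, 130 uM final. Kinase-Glo Plus luminescence was read after 45 min at RT.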
NS1 inh: qHTS Assay for Inhibitors of Influenza NS1 Protein Function. AID 2326, 2010. Potency, µM (doses to about 46.1 µM), inactives show at the highest dose activity, positive = more growth. actives 0.4% (n = 270,000); calls by dose curve; note: potency is the fitted concentration of half-maximal effect; actives are rising curves; nearly all actives have a fitted effect of over 50% in size
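S. cerevisiae expressing influenza A NS1, grown in glucose, washed, then diluted 1:100 into pH 6.0 -URA galactose medium with 23 nl compound. Growth recovery read as OD600; NS1-free strain serves as control.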
Cycloheximide cs: Cycloheximide Counterscreen for Small Molecule Inhibitors of Shiga Toxin; max response, %; AID 2314, 2010; cell reporter, cycloheximide protein synthesis inhibition counterscreen; actives 12% (n = 300,000); in the data active = max response mostly above about 13%, no sharp cut-off; inactive = mostly below about 14%; note: read at 38.3 µM for the half of the compounds with a filed dose; 0% is about no effect
SARS PLpro yeast: qHTS of Yeast-based Assay for SARS-CoV PLP; AID 485353, 2010; S. cerevisiae expressing SARS-CoV PLpro, growth rescue; Potency, µM (doses to about 32.9 µM), for inactives: at the top dose activity, positive = growth rescue, usual class: activators; actives 0.19% (n = 330,000); calls by dose curve; note: potency is the fitted concentration of half-maximal effect; 0% is about no effect; nearly all actives have a fitted effect of over 55% in size
Shiga toxin inh: A qHTS for Small Molecule Inhibitors of Shiga Toxin; Vero cells, Shiga toxin protein synthesis inhibition reporter; inhibition, % at 38.7 µM; actives 9.2% (n = 290,000); AID 2315, 2010; in the data active = inhibition mostly above about 28%, no sharp cut-off; inactive = mostly below about 43%; note: 0% is about no effect
The depositor's hits bear a star; ? = inconclusive; · = not tested or not shown; [ ] = dose if it differs, or a comment. The sample as a whole holds a higher share of hits than the screen did. Unless noted, calls come from the whole dose curve; as a rule, active = well fitted curve in the direction sought with a large enough effect; inconclusive = small, poorly fitted or top-dose-only effect, or another doubt; inactive = no such curve, though single readings can be large; an effect the other way counts as inactive or inconclusive.

SMILES | LmPK inh | Tb PYK inh | NS1 inh | Cycloheximide cs | SARS PLpro yeast | Shiga toxin inh
O=C(NC(=S)Nc1ncc(Br)cc1Br)c1ccccc1 | 2% | 0% | 0% | 35* | -19% | 94*
Cc1cc(C)n2c(Br)c(CSc3nc4ccccc4s3)nc2n1 | 1% | 5% | -2% | 34* | ? | 17
COc1ccc(NC(=O)C(CC(C)C)NC(=O)C2CCCCC2)cc1 (centres undefined) | · | -3% | · | · | · | ·
NS(=O)(=O)c1ccc(N/N=C/c2ccc3c(c2)OCO3)c([N+](=O)[O-])c1 | -10% | 1% | 3% | 12 | 1% | 7
Fc1ccc(C2=CC(c3cccs3)n3nnnc3N2)cc1 (centres undefined) | -1% | 0% | 7% | 27* | -1% | 59*
C=CC1=C2C=C(C3CC3)N(c3ccc(OC)cc3)C=C2C(=O)C(C)(OC(=O)c2ccco2)C1=O (centres undefined) | 7%[11.5 µM] | · | · | · | · | ·
O=C(Nc1ccc(O)cc1)c1ccccc1OCc1ccccc1 | 0% | -11% | -12% | 12 | 1% | -1
CCc1nc2cc(Cl)c(Cl)cc2[nH]1 | -7% | 4% | -121% | 11* | -36% | -16
O=S(=O)(c1cccc2c(Cl)cccc12)N1CCCNCC1 | · | · | -11% | · | · | ·
COc1ccc(OC)c(CCNC(=O)c2cc3cccc4c3n2CCS4)c1 | · | 5%[15.4 µM] | · | · | · | ·
CCC1CCCCN1C(=O)c1ccccc1OC1CCN(S(C)(=O)=O)CC1 (centres undefined) | 4% | 0% | 3% | -2 | -1% | 0
Cc1cc(C)nc(NC(=O)CSc2nc3ccccc3s2)n1 | -11% | -5% | -18% | 33* | -4% | 83*
CN1C[C@@H]2C[C@H]1CN2c1cc2c(cc1F)c(=O)c(C(=O)O)cn2C1CC1 | · | 2% | · | · | · | ·
CSc1cccc(N2CC(C(=O)Nc3cccc(S(=O)(=O)N4CCCC4)c3)CC2=O)c1 (centres undefined) | · | -27% | · | · | 1% | ·
O=C(/C=C/c1ccccc1)NC(N1CCOCC1)C(Cl)(Cl)Cl (centres undefined) | 8% | -1% | -5% | 30* | 1% | 42
COc1cccc(-n2c(SCC(=O)Nc3nnc(C)s3)nc3c([nH]c4ccccc43)c2=O)c1 | · | -6% | · | · | · | ·
O=C(c1ccco1)N1CCC2(CCN(Cc3ccncc3)CC2)CC1 | · | 4% | · | · | · | ·
O=C(Nc1ccc(-c2cnco2)cc1)c1ccc(F)cc1F | 5% | -3% | -2% | 34* | -3% | 35*
O=C(OCCN1C(=O)c2ccccc2C1=O)c1ccc(S(=O)(=O)N2CCCCCC2)cc1 | 6% | -2% | -2% | -2 | 1% | -7
Cc1cccnc1NC(=O)c1ccc(OCc2c(C)noc2C)cc1 | -4% | 1% | 3% | 22* | 0% | 52*
Cc1ccc(N(CC(=O)NCc2ccc(F)cc2)S(=O)(=O)c2c(C)n[nH]c2C)cc1 | 10% | 7% | ? | -7 | 20% | -2
CN(C)c1nc(N)nc2c1ncn2C1OC(CO)CC1O (centres undefined) | · | 6% | · | · | · | ·
Cc1ccc(/C(O)=C2/C(=O)C(=O)OC2c2ccc(Cl)cc2)cc1 (centres undefined) | 5% | 7% | 22% | 24* | ? | 20
O=Cc1cn(-c2ccccc2)nc1-c1ccc2c(c1)OCCO2 | -1% | -15% | -21% | 57* | -55% | 99*
CC(C)=CCN1CCN(Cc2cnc(C)s2)CC1CCO (centres undefined) | 4% | 2% | -7% | 43* | -2% | 70*
SMILES | LmPK inh | Tb PYK inh | NS1 inh | Cycloheximide cs | SARS PLpro yeast | Shiga toxin inh
CN(C)c1oc(COc2ccc(F)cc2)nc1C#N | -1% | 4% | -3% | 6 | -27% | -5
CCn1ncc(C(=O)Nc2cc(C)on2)c1C | 3% | -10% | -2% | 47* | -1% | 38
CCOC(=O)C1CCCN(C(=O)C(=O)c2cn(CC(=O)N3CCOCC3)c3ccccc23)C1 (centres undefined) | 0% | 1% | -1% | -1 | 6% | -10
CCOC(=O)N1CCN(Cc2nc3cc(NC(=O)CC(C)C)ccc3n2C(C)C)CC1 | · | 4% | · | · | · | ·
O=C(O)/C=C/c1cc(F)c(S(=O)(=O)N2CCN(S(=O)(=O)c3ccc4c(c3)OCCO4)CC2)cc1F | · | · | · | -3 | · | -5
CC1CCCC(C)N1C(=O)COC(=O)/C=C/c1ccco1 (centres undefined) | · | -2% | · | · | -1% | ·
